Screens deposited in PubChem by National Center for Advancing Translational Sciences (NCATS).
A selection: hits, their analogues and other compounds. The true share with any hit is near 3.9%.
GPR32 ag: qHTS for Agonists of Human Resolvin D1 Receptor DRV1; Probable G-protein coupled receptor 32 (Homo sapiens), O75388; actives 2.5% (n = 48,000); activation, % at 76.9 µM; CHO-K1 GPR32 beta-arrestin PathHunter luminescence, 90 min; zero percent set by DMSO-only wells;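 active means activation of at least 60% and not above a set upper limit, about 1 call in 100 departs from these limits; inconclusive means activation of 40% to 60%, or above that upper limit; inactive means activation under 40%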; further: 0% is about no effect
Target sequence (O75388 whole entry, looked up): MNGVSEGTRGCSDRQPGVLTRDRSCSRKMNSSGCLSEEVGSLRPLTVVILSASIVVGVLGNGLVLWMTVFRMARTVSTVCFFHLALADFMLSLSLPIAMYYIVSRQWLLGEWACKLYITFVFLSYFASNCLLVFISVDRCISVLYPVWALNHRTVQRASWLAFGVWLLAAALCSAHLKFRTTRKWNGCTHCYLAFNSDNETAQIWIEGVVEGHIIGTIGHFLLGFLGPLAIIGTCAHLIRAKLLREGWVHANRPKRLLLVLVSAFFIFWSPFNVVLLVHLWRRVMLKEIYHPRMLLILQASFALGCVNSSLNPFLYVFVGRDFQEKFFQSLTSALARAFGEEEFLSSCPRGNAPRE
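Agonism was scored by beta-Gal fragment complementation (chemiluminescent read, 1 h detection at ambient temperature) reporting beta-arrestin binding to GPR32 in engineered CHO-K1 cells. Compound treatment lasted 90 min at 37 C, normalized to a DMSO basal control.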
p53null 39C kill: qHTS Screen for Compounds that Selectively Target Cancer Cells with p53 Mutations: Cytotoxicity of p53 Null Cells at the Nonpermissive Temperature. H1299 p53-null (neo) cells, 39C, ATPlite viability, 24 h. Potency, µM (highest dose often 46.1 µM), for inactives: top-dose activity, negative = cell killing, actives largely listed as cytotoxic. actives 0.97% (n = 55,000). AID 904, 2007;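 further: potency means the concentration at half of the fitted maximal effect; 0% = DMSO only and -100% = full killing by 100 µM tamoxifen; nearly all actives have a fitted effect of over 50% in size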
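Luminescent ATP signal reported cell survival after H1299 lines (neo, p53 null; or p53 A138V) received up to 46 uM compound and 24 hr incubation at 39C.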
p53null 32C kill: qHTS Screen for Compounds that Selectively Target Cancer Cells with p53 Mutations: Cytotoxicity of p53 Null Cells at the Permissive Temperature; H1299-neo p53 null cells, ATP luminescence, 24 h, 32C; Potency, µM (doses to about 46.1 µM), inactives show at the highest dose activity change, negative = cytotoxicity, hits mostly cytotoxic; actives 0.62% (n = 55,000);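 further: potency means the concentration at half of the fitted maximal effect; 0% = DMSO only and -100% = full killing by 100 µM tamoxifen; nearly all actives have a fitted effect of over 55% in size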
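H1299-neo (p53-null) cells, 600/well, were pre-incubated overnight at 37C, then exposed to compounds at up to 46 uM for 24 hr at 32C. Viability was measured as ATP content by luminescence, and AC50 values came from Hill fits.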
HTT-AS act: Primary qHTS for Identification of Small Molecule Activators of Huntingtin-Antisense Promoter Activity; HEK293 HTT-AS promoter firefly luciferase reporter, 24 h; response scale: percent change from vehicle, -100% = no light; Potency, µM (top dose mostly 57.5 µM), for the others: at the top dose activity change, positive = activation, actives largely listed as activators; actives 0.24% (n = 48,000); further: potency means the concentration at half of the fitted maximal effect; nearly all actives have a fitted effect of over 55% in size
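HEK293 Fluc reporter, 2,500 cells/well, 24 h pre-culture; cpds up to 57.5 uM final, 24 h 37 degrees C; Dual-Glo, 10 min RT; normalized vehicle = 0%, zero RLU = -100%.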
HTT prom inh: Primary qHTS for Identification of Small Molecule Inhibitors of Huntingtin Promoter Activity; AID 1508623, 2021; HEK293 HTT promoter firefly luciferase reporter, 24 h; actives 0.93% (n = 48,000); Potency, µM (top dose mostly 57.5 µM), without a hit: top-dose activity change, negative = inhibition, usual class: inhibitors; further: potency means the concentration at half of the fitted maximal effect; nearly all actives have a fitted effect of over 50% in size
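Firefly luciferase readout (Dual-Glo, 10 min RT) after 24 h, 37 °C compound exposure (final up to 57.5 uM) of HEK293 reporter cells cultured 24 h beforehand; PTC124 at 50 uM final as control inhibitor; activity scaled vehicle 0%, zero RLU -100%.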
The depositor's hits bear a star; ? = inconclusive; . = no result given; [ ] = dose if it differs, or a comment. Unless noted, the call rests on the fitted dose curve; in most records, active means well fitted curve in the direction sought with a large enough effect; inconclusive means small, poorly fitted or top-dose-only effect, or another doubt; inactive means no such curve, though single readings can be large; an effect the other way counts as inactive or inconclusive.

SMILES | GPR32 ag | p53null 39C kill | p53null 32C kill | HTT-AS act | HTT prom inh
CCOC(=O)c1cnc2c(ccc3ccccc32)c1Nc1ccccc1OCC | -9 | -8% | 10% | 20% | 0%
COc1ccc(CC(=O)Nc2ccc3nc(Nc4ccc(OC)cc4)cc(C)c3c2)cc1 | 12 | -26% | -5% | -41% | ?
CCOCc1cc(CN2CCN(c3cccc(C(F)(F)F)c3)CC2)c(O)c2ncccc12 | 22 | ? | ? | -36% | ?
CC1COC2(CCN(c3nc(=O)c4cc(C(F)(F)F)cc([N+](=O)[O-])c4s3)CC2)O1 (configuration not stated) | . | . | . | ? | 12%
CCCCC(=O)N(c1ccc2oc(C)c(C(C)=O)c2c1)S(=O)(=O)c1ccc(F)cc1C | -7 | 11% | 3% | -29% | -41%
COc1ccc2nc(NC(=O)Nc3ccccc3)sc2c1 | 101* | . | . | ? | 20%
CC(=O)Nc1ccc2nc(SCCOc3ccccc3Cl)sc2c1 | 69* | ? | -7% | -5% | -11%
N#Cc1ccc(COC[C@H]2O[C@@H](n3c(NCc4ccc(Cl)c(Cl)c4)nc4c(N)ncnc43)[C@@H](O)[C@@H]2O)cc1 | . | . | . | -17% | -12%
O=C(NCCc1ccc(Cl)cc1)c1ccc(CS(=O)(=O)Cc2ccc(Cl)cc2)o1 | 28 | 5% | -14% | -6% | -19%
CCN(CC)CCOc1ccc(C(O)(Cc2ccc(Cl)cc2)c2ccc(C)cc2)cc1 (configuration not stated) | 63* | . | . | -5% | 6%
CCOC(=O)CSc1nc2ccc(NC(=O)COc3ccccc3C)cc2s1 | 75* | 12% | -12% | -3% | 6%
COc1ccc(-c2nnc(SCC(=O)N(C)C3CCCCC3)o2)cc1OC | 5 | -1% | 0% | -7% | 0%
CC(C)Oc1cc(Nc2nc(N[C@@H](C)c3ccc(F)cn3)ncc2Cl)[nH]n1 | . | . | . | -14% | ?
C/C(=C(/OCCOc1ccc(Cl)cc1)c1ccc(Cl)cc1Cl)n1ccnc1 | -66 | . | . | -28% | -17%
Cc1ccc2c(c1)N(C(=O)c1ccc(F)cc1)C(C)(C)CC2(C)c1ccccc1 (configuration not stated) | 9 | 3% | 34% | -29% | 28µM*
CCCN1C(C(=O)c2ccccc2)=C(OC(=O)COc2ccc(C)cc2)c2ccccc2S1(=O)=O | -65 | 32µM* | -18% | -34% | ?
O=S(=O)(Nc1ccc(F)cc1F)c1ccc(-n2cccn2)cc1 | 75* | 2% | 0% | -31% | ?
COc1ccc(Cl)cc1NC(=O)CN1C(=O)COc2ccc(S(=O)(=O)NC3CCCC3)cc21 | -2 | -16% | -3% | -16% | -1%
COc1cccc(-c2cc(C(=O)Nc3ccn(Cc4ccc(C)cc4)n3)no2)c1 | 50 | ? | -8% | . | .
COc1ccc2c(c1)Cc1sc(NC(=O)c3cccc(C)c3)nc1-2 | -60 | -1% | 14% | -6% | -14%
Cc1ccc2occ(CC(=O)Nc3ccc(Cl)c(C(F)(F)F)c3)c2c1 | ? | 16µM* | 25% | -84% | ?
COc1cc(O)c2c(c1)C1OC1C[C@H](O)[C@H](O)C(=O)C=CC[C@H](C)OC2=O (some centres not stated) | . | . | . | -58% | ?
CCOc1ccc(CNC(=O)CSc2nnc(C)c3c(C)n(-c4ccccc4)nc23)cc1 | -10 | 25µM* | 22% | -22% | -5%
Fc1ccc(-n2ncc3c(NC4CCCCCC4)ncnc32)cc1 | 80* | 5% | ? | 34% | 14%
COc1ccc2c(c1)CCc1c(C(=O)Nc3c(C)nn(Cc4ccc(C)cc4)c3C)noc1-2 | -1 | 40% | 35% | -47% | 22µM*
O=c1[nH]c2ccc(NCc3ccc(-c4ccccc4)o3)cc2[nH]1 | 30 | -7% | -14% | -32% | ?
